Source: the supplement of paper PMC10849652
About 7,900 targets were measured; listed, in parts, are those with a hit and a random draw of the rest. About 0.6% of all pairs of compound and target were hits.

Assays:
Assay in all cases: log2 fold change, soluble protein after heating vs DMSO (PISA); higher = thermal stabilisation; K562 cells, 10 uM, 30 min; active = over 0.2 and 3.5 SD of the protein, either way, in both replicates (recomputed)
[1] = compound: CS(=O)(=O)c1ccc(-c2cnc(N)c(C(=O)Nc3ccccc3)n2)cc1
Procedure, shortened: (§1)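 Quantification of soluble protein used TMTpro 16plex LC-MS/MS, with channel sums equalised. Samples were the supernatant after 21,000xg for 90 min of pooled aliquots from K562 cells (2×10^6 cells/mL) treated with 10 μM compound for 30 min, heated for 3 min over 48°C-58°C, and extracted in PBS with 0.5% NP-40 at 4°C. Values, from duplicates, describe thermal stability against control samples on a log2 fold-change scale.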

[2] = compound: C[C@@H](Oc1cc(-c2cnn(C3CCNCC3)c2)cnc1N)c1c(Cl)ccc(F)c1Cl [crizotinib]
Procedure, shortened: as §1

[3] = compound: C[C@@H]1COCCN1C2=NC(=NC(=C2)C3(CC3)S(=O)(=O)C)C4=C5C=CNC5=CC=C4
Procedure, shortened: as §1

[4] = compound: C[C@H](C1=CC=C(C=C1)C(=O)NC2=C3C=CNC3=NC=C2)N
Procedure, shortened: as §1

[5] = compound: C[C@H](Nc1ncnc2nc[nH]c12)c1cc2cccc(Cl)c2c(=O)n1-c1ccccc1 [duvelisib]
Procedure, shortened: as §1

[6] = compound: Cc1cc(Nc2cc(CN3CCOCC3)c3nc(C)c(Cc4ccc(Cl)cc4F)n3n2)n[nH]1 [gandotinib]
Procedure, shortened: as §1

[7] = compound: Cc1cc(Nc2cc(N3CCN(C)CC3)nc(Sc3ccc(NC(=O)C4CC4)cc3)n2)n[nH]1 [tozasertib]
Procedure, shortened: as §1

[8] = compound: Cc1cc(SCc2sc(-c3ccc(C(F)(F)F)cc3)nc2C)ccc1OCC(=O)O
Procedure, shortened: as §1

[9] = compound: Cc1ccc(-n2nc(C(C)(C)C)cc2NC(=O)Nc2ccc(OCCN3CCOCC3)c3ccccc23)cc1 [doramapimod]
Procedure, shortened: as §1

[10] = compound: Cc1ccc(C(=O)N(CCCN)[C@@H](c2nc3cc(Cl)ccc3c(=O)n2Cc2ccccc2)C(C)C)cc1 [ispinesib]
Procedure, shortened: as §1

[11] = compound: Cc1ccc(NC(=O)c2ccc(CN3CC[C@H](N(C)C)C3)c(C(F)(F)F)c2)cc1Nc1nccc(-c2cncnc2)n1 [bafetinib]
Procedure, shortened: as §1

[12] = compound: Cc1cccc(CC(=O)N2CCc3c2ccc(-c2cn(C)c4ncnc(N)c24)c3F)n1
Procedure, shortened: as §1

[13] = compound: Cc1cn(-c2cc(NC(=O)c3ccc(C)c(Nc4nccc(-c5cccnc5)n4)c3)cc(C(F)(F)F)c2)cn1 [nilotinib]
Procedure, shortened: as §1

[14] = compound: Cc1nc(Nc2n[nH]c3c2CN(C(=O)N[C@H](CN(C)C)c2ccccc2)C3(C)C)c2sccc2n1
Procedure, shortened: as §1

[15] = compound: Cc1nc(Nc2ncc(C(=O)Nc3c(C)cccc3Cl)s2)cc(N2CCN(CCO)CC2)n1 [dasatinib]
Procedure, shortened: as §1

[16] = compound: Cc1ncc(-c2ccnc(Nc3ccc(S(C)(=O)=O)cc3)n2)n1C(C)C
Procedure, shortened: as §1

[17] = compound: Cn1cc(-c2ccc3c(c2)CCN3C(=O)Cc2cccc(C(F)(F)F)c2)c2c(N)ncnc21
Procedure, shortened: as §1

[18] = compound: Cn1cc(-c2ccc3nnc(C(F)(F)c4ccc5ncccc5c4)n3n2)cn1
Procedure, shortened: as §1

[19] = compound: Cn1cncc1[C@@](N)(c1ccc(Cl)cc1)c1ccc2c(c1)c(-c1cccc(Cl)c1)cc(=O)n2C [tipifarnib]
Procedure, shortened: as §1

[20] = compound: FC(F)(F)c1ccc(/C=C/c2nc(COc3ccc(CCCCn4ccnn4)cc3)co2)cc1 [mubritinib]
Procedure, shortened: as §1

Measured: log2 fold change

MAP2K3 isoform 3 (UniProt P46734)
inactive: [1] 0.054 | [2] -0.049 | [3] -0.068 | [4] 0.043 | [5] 0.091 | [6] -0.001 | [7] 0.005 | [8] -0.007 | [9] 0.012 | [10] -0.02 | [11] -0.071 | [12] 0.096 | [13] -0.019 | [14] 0.021 | [15] -0.04 | [16] -0.049 | [17] 0.005 | [18] -0.083 | [19] 0.08 | [20] -0.145

ILVBL (UniProt A1L0T0)
UniProt A1L0T0, sequence (A1L0T0 whole entry, looked up): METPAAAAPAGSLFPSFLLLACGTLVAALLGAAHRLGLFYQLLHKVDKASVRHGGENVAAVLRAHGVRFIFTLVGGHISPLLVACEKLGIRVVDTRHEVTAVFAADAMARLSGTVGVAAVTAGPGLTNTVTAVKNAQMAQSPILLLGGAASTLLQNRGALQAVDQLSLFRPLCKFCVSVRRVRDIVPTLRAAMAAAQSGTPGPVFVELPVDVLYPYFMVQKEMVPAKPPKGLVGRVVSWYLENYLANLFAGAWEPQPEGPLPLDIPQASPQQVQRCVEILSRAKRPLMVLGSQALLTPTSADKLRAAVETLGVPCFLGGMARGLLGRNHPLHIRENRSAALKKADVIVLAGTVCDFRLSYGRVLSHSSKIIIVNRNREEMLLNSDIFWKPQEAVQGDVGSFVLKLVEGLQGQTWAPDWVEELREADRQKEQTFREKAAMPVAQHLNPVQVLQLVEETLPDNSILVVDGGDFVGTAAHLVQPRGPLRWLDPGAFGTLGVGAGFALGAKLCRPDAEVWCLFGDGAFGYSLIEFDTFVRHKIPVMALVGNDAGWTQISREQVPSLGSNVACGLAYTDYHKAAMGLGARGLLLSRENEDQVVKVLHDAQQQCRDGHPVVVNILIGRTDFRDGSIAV
active: [10] 0.213
inactive: [1] 0.055 | [2] 0 | [3] 0.058 | [4] 0.061 | [5] 0.106 | [6] 0.02 | [7] -0.067 | [8] -0.005 | [9] -0.003 | [11] 0.065 | [12] -0.049 | [13] 0.074 | [14] 0.011 | [15] -0.09 | [16] -0.025 | [17] 0.247 | [18] -0.005 | [19] -0.047 | [20] 0.041

KDM5D isoform 3 (UniProt Q9BY66)
UniProt Q9BY66, sequence (Q9BY66 whole entry, looked up): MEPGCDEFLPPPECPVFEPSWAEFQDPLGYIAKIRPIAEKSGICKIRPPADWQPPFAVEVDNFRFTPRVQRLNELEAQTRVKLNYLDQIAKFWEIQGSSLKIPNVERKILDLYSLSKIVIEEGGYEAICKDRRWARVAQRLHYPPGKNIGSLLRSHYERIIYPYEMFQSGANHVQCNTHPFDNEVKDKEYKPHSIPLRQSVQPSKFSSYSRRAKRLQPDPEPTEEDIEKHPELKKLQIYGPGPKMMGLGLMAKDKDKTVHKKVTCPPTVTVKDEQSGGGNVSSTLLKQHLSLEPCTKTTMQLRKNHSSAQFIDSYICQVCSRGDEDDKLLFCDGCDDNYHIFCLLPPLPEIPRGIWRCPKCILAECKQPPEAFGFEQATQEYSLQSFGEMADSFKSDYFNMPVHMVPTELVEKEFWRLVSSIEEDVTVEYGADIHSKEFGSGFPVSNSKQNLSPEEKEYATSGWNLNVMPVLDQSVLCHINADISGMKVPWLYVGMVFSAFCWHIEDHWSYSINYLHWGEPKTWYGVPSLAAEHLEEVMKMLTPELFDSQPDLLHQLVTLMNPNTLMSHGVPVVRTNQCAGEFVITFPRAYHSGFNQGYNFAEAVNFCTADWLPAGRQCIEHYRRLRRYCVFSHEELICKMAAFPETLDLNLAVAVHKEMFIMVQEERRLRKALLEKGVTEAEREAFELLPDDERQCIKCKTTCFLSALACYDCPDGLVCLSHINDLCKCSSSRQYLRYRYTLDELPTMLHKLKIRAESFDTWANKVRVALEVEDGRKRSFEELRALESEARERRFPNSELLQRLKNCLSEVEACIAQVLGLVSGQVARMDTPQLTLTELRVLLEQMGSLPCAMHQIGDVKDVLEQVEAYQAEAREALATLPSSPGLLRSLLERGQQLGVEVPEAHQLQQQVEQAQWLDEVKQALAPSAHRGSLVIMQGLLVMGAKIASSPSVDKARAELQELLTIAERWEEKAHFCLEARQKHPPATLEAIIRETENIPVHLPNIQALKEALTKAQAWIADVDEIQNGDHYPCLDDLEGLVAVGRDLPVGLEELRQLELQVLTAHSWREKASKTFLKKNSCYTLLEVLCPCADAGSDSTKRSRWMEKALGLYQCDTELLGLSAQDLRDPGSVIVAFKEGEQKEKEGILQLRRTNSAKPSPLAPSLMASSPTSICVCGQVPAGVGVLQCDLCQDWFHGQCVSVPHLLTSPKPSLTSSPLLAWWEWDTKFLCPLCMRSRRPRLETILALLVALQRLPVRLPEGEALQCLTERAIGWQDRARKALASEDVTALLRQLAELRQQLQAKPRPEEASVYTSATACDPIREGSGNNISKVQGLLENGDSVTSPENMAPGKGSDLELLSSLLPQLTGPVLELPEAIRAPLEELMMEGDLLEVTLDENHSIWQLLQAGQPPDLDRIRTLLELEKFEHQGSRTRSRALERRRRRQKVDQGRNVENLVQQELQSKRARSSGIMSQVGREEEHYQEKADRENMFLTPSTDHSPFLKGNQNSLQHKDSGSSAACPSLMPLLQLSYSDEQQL
inactive: [1] -0.004 | [2] 0.038 | [3] -0.005 | [4] -0.054 | [5] 0.057 | [6] -0.051 | [7] 0.212 | [8] 0.125 | [9] 0.108 | [10] 0 | [11] 0.208 | [12] -0.049 | [13] 0.089 | [14] -0.054 | [15] -0.289 | [16] -0.047 | [17] -0.026 | [18] 0.058 | [19] -0.044 | [20] 0.203

MCU (UniProt Q8NE86)
UniProt Q8NE86, sequence (Q8NE86 whole entry, looked up): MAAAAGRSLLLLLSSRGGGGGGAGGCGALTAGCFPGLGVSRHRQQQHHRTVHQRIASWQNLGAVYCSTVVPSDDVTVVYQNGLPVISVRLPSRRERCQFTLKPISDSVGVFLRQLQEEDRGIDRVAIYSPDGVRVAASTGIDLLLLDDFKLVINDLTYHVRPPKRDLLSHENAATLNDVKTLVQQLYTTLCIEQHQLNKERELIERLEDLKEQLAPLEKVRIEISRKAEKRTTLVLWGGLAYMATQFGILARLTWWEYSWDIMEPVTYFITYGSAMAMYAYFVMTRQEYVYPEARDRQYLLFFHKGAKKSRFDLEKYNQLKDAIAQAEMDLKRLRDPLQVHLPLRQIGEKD
inactive: [1] -0.013 | [2] -0.159 | [3] 0.015 | [4] 0.001 | [5] 0.061 | [6] -0.172 | [7] -0.012 | [8] 0.054 | [9] -0.013 | [10] -0.1 | [11] -0.173 | [12] 0.032 | [13] -0.017 | [14] 0.128 | [15] -0.055 | [16] -0.026 | [17] -0.03 | [18] 0 | [19] -0.005 | [20] 0.024

MAPK9 (UniProt P45984)
UniProt P45984, sequence (P45984 whole entry, looked up): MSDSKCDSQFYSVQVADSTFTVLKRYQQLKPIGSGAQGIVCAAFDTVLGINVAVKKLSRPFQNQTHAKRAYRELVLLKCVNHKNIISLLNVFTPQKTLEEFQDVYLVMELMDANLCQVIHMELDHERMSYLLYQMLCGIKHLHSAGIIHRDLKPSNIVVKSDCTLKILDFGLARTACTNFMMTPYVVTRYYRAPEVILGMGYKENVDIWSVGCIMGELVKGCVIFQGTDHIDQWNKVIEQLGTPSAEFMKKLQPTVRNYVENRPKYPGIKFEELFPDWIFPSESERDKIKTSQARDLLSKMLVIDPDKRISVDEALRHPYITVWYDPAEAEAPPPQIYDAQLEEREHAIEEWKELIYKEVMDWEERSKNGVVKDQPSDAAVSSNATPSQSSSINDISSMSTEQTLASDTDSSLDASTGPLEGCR
inactive: [1] 0.006 | [2] -0.042 | [3] 0.054 | [4] -0.068 | [5] 0.023 | [6] -0.018 | [7] -0.013 | [8] -0.041 | [9] 0.145 | [10] 0.01 | [11] -0.112 | [12] 0.003 | [13] -0.023 | [14] 0.047 | [15] -0.044 | [16] 0.134 | [17] 0.042 | [18] 0.04 | [19] 0.015 | [20] -0.059

MDN1 (UniProt Q9NU22)
inactive: [1] -0.072 | [2] -0.135 | [3] 0.094 | [4] 0.002 | [5] 0.024 | [6] -0.156 | [7] -0.052 | [8] 0.063 | [9] -0.005 | [10] -0.117 | [11] -0.094 | [12] 0 | [13] -0.15 | [14] -0.195 | [15] -0.245 | [16] -0.089 | [17] 0.02 | [18] 0.011 | [19] -0.052 | [20] -0.089

MAGEA9 (UniProt P43362)
UniProt P43362, sequence (P43362 whole entry, looked up): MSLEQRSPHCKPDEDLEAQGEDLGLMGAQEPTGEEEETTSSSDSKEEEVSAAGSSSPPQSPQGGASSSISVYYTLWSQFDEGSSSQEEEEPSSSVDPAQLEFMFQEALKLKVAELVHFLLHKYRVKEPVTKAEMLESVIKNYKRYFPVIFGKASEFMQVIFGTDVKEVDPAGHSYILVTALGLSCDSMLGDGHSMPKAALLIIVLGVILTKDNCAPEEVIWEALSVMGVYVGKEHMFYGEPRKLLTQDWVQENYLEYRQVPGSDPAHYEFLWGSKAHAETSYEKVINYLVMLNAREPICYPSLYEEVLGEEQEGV
inactive: [1] 0.005 | [2] 0.008 | [3] 0.082 | [4] -0.028 | [5] 0.12 | [6] -0.095 | [7] 0.168 | [8] -0.029 | [9] 0 | [10] -0.001 | [11] 0.03 | [12] -0.02 | [13] 0.021 | [14] -0.006 | [15] 0.074 | [16] -0.034 | [17] 0.065 | [18] -0.024 | [19] -0.008 | [20] -0.048

KCT2 (UniProt Q8NC54)
UniProt Q8NC54, sequence (Q8NC54 whole entry, looked up): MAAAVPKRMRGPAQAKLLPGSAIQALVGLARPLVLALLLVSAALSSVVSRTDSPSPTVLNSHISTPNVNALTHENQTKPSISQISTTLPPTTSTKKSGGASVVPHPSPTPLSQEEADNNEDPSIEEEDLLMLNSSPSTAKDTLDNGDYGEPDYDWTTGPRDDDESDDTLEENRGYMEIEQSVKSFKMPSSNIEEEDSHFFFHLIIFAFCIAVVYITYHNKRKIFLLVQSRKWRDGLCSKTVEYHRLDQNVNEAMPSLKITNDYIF
inactive: [1] 0 | [2] -0.186 | [3] 0.074 | [4] -0.04 | [5] 0.064 | [6] 0.038 | [7] 0.033 | [8] 0.054 | [9] 0.091 | [10] -0.118 | [11] -0.114 | [12] 0.045 | [13] -0.01 | [14] -0.023 | [15] 0.045 | [16] 0.021 | [17] 0.01 | [18] 0.073 | [19] 0.125 | [20] 0.052

MAIP1 (UniProt Q8WWC4)
UniProt Q8WWC4, sequence (Q8WWC4 whole entry, looked up): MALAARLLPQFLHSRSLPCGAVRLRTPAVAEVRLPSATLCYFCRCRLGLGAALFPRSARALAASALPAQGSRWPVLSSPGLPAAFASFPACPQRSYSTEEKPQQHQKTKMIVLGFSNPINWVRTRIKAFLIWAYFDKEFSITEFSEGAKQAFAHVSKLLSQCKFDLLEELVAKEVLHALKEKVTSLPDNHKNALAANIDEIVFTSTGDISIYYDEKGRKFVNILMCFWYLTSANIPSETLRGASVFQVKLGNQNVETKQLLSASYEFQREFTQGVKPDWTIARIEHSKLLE
inactive: [1] 0.071 | [2] -0.114 | [3] 0.062 | [4] -0.072 | [5] 0.025 | [6] -0.025 | [7] 0.027 | [8] -0.005 | [9] -0.008 | [10] -0.21 | [11] -0.147 | [12] 0.005 | [13] 0.027 | [14] 0.007 | [15] -0.021 | [16] -0.004 | [17] 0.031 | [18] 0.028 | [19] -0.047 | [20] -0.006

MED22 (UniProt Q15528)
UniProt Q15528, sequence (Q15528 whole entry, looked up): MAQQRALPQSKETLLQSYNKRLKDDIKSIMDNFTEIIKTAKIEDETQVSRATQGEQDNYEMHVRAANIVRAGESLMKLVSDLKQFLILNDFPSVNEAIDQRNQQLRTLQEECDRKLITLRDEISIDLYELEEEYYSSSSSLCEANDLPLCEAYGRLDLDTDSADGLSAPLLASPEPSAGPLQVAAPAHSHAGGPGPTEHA
inactive: [1] 0.013 | [2] -0.082 | [3] 0.027 | [4] 0.027 | [5] 0.158 | [7] -0.036 | [8] 0.049 | [9] 0.027 | [10] -0.098 | [11] -0.137 | [13] 0.019 | [14] -0.048 | [15] -0.009 | [16] -0.011 | [17] 0.102 | [18] 0.059 | [20] -0.043

MAN2B2 (UniProt Q9Y2E5)
UniProt Q9Y2E5, sequence (Q9Y2E5 whole entry, looked up): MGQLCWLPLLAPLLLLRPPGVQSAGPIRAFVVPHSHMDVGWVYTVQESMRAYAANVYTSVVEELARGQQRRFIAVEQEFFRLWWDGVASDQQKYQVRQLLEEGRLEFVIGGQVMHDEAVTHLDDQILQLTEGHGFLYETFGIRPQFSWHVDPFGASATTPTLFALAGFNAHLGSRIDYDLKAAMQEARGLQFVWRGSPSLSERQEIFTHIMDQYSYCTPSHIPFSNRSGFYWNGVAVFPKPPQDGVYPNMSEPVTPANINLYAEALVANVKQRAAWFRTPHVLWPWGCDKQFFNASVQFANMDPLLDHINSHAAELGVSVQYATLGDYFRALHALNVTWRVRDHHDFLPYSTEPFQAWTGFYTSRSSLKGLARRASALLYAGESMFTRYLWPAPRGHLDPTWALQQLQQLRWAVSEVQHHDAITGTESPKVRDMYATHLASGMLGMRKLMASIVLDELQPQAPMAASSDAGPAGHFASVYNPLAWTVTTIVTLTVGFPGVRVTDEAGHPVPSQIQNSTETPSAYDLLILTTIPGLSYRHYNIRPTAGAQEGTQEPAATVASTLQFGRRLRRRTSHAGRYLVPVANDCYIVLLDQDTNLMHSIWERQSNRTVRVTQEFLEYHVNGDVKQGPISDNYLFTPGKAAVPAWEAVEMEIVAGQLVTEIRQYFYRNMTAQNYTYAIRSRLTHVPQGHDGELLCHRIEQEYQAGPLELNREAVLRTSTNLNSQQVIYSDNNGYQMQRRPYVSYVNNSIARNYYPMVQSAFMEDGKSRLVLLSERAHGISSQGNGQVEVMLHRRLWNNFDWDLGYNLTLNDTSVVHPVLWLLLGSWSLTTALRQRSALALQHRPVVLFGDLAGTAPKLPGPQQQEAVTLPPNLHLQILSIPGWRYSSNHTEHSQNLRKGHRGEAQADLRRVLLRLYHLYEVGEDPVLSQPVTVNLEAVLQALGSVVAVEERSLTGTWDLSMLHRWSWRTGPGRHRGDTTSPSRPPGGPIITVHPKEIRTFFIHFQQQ
inactive: [1] 0.051 | [2] -0.014 | [3] 0.055 | [5] 0.094 | [7] -0.044 | [8] 0.004 | [9] 0.017 | [10] -0.147 | [11] -0.302 | [13] -0.171 | [14] 0.057 | [15] 0.013 | [16] -0.023 | [18] -0.088 | [19] 0.093 | [20] 0.147

ILF3 (UniProt Q12906)
inactive: [1] -0.152 | [2] -0.201 | [3] -0.284 | [9] 0.026 | [11] 0.084 | [13] -0.065 | [14] 0.167 | [16] 0.364 | [20] -0.074
